RORg inh: qHTS for inhibitors of ROR gamma transcriptional activity | Drosophila S2 Gal4-RORgamma UAS-luciferase reporter, 20 h | Potency, µM (highest dose often 53.6 µM), for the others: top-dose activity change, negative = inhibition, hits mostly inhibitors | 310,000 tested, 5.4% active | AID 2551, 2010; note: nearly all actives have a fitted effect of over 60% in size
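Drosophila Schneider cells stably carrying a metallothionein-driven Gal4 DBD–ROR gamma fusion and a UAS-Photinus luciferase reporter were exposed to compound for 1 hr, then induced with copper sulfate (700 uM final) for 20 hr at ambient temperature before luminescence reading.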
Tau fluor counter: Counterscreen qHTS for Inhibitors of Tau Fibril Formation, Fluorescence Polarization; tau K18 P301L Alexa594 fluorescence, heparin fibrillization; Potency, µM (top dose mostly 57.7 µM), for inactives: at the top dose activity change, negative = decrease; 280,000 tested, 0.93% active; note: nearly all actives have a fitted effect of over 55% in size
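Human K18 P301L tau (15 uM unlabeled plus 0.24 uM Alexa 594-labeled, final) in 100 mM sodium acetate pH 7 was mixed with compound and 20 uM heparin and incubated 6 hr at 37 C.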
Gal4-VP16 FLuc: VP16 counterscreen qHTS for inhibitors of ROR gamma transcriptional activity; Drosophila S2 Gal4-VP16 UAS-luciferase, luminescence, 20 h; Potency, µM (series often up to 53.6 µM), inactives show at the top dose activity, negative = inhibition, usual class: inhibitors; 310,000 tested, 3.5% active; AID 2546, 2010;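 note: Gal4-VP16 expression switched on by copper sulfate through the metallothionein promoter; nearly all actives have a fitted effect of over 50% in size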
Tau ThT inhib: qHTS for Inhibitors of Tau Fibril Formation, Thioflavin T Binding; Microtubule-associated protein tau (Homo sapiens), P10636; recombinant tau K18 P301L (four-repeat tau fragment), heparin-induced fibrillization, ThT fluorescence; Potency, µM (highest dose often 57.4 µM), without a hit: at the top dose activity, negative = inhibition, most hits filed as inhibitors; 270,000 tested, 2.1% active; note: nearly all actives have a fitted effect of over 55% in size
Target sequence (P10636 561-689 P618L limits assumed): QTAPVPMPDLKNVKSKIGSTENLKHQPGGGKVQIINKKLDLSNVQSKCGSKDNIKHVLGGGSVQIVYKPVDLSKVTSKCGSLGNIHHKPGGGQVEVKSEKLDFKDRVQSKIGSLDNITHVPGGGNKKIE
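Tau K18 P301L fragment (15 uM unlabeled plus 0.24 uM Alexa 594-labeled) in 100 mM sodium acetate pH 7 with compound, fibrillization induced by 20 uM heparin for 6 hr at 37 C. Thioflavin T (30 uM) added, fluorescence read after 1 hr (ex 450, em 510 nm).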
Tau FP inhib: qHTS for Inhibitors of Tau Fibril Formation, Fluorescence Polarization | AID 1468, 2008 | Potency, µM (titrated, usually from 57.7 µM), for inactives: at the highest dose activity, negative = inhibition, hits mostly inhibitors | K18 P301L tau heparin fibrillization, Alexa594 FP, 6 h | 280,000 tested, 0.39% active | Microtubule-associated protein tau (Homo sapiens), P10636; note: nearly all actives have a fitted effect of over 55% in size
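Human K18 P301L fragment (15 uM unlabeled plus 0.24 uM Alexa 594-labeled) in 100 mM sodium acetate pH 7 with compound, aggregation induced by 20 uM heparin for 6 hr at 37 C. ThT (30 uM) added for 1 hr, then Alexa 594 FP read.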
An asterisk follows results filed as active; u = inconclusive; x = no result given; [ ] = another dose, or the depositor's remark. Compounds with a hit are over-represented: about 7.3% of the library has one in this group of screens. Calls come from the whole dose curve; as a rule, active = well fitted curve in the direction sought with a large enough effect; inconclusive = small, poorly fitted or top-dose-only effect, or another doubt; inactive = no such curve, though single readings can be large; an effect the other way counts as inactive or inconclusive. % is set by controls: 0 for no effect and ±100 for the full control effect; potency is the fitted concentration of half-maximal effect.

SMILES | RORg inh | Tau fluor counter | Gal4-VP16 FLuc | Tau ThT inhib | Tau FP inhib
Cc1cc(C(=O)COC(=O)c2ccc(O)cc2)c(C)n1CC1CCCO1 (configuration not stated) | 7.08µM* | -0.8% | -21.3% | -9.5% | -1.1%
COc1ccc(Br)cc1/C=C/C(=O)NC(=S)Nc1ccc(CN2CCOCC2)cc1 | 1.78µM* | x | 4.47µM* | x | x
Cc1csc2ncnc(NCCc3ccccn3)c12 | -5.9% | 0.4% | 10µM* | 0.1% | 7.6%
CC[C@H](C)[C@H](NC(=O)[C@H](CO)NC(=O)[C@H](CC(N)=O)NC(=O)[C@H](CC(C)C)NC(=O)[C@H](Cc1ccc(O)cc1)NC(=O)[C@H](CCCCN)NC(=O)[C@H](CCCCN)NC(=O)[C@@H](NC(=O)[C@H](C)NC(=O)[C@H](CCSC)NC(=O)[C@H](CCC(N)=O)NC(=O)[C@H](CCCCN)NC(=O)[C@H](CCCNC(=N)N)NC(=O)[C@H](CC(C)C)NC(=O)[C@H](CCCNC(=N)N)NC(=O)[C@@H](NC(=O)[C@H](Cc1ccc(O)cc1)NC(=O)[C@H](CC(N)=O)NC(=O)[C@H](CC(=O)O)NC(=O)[C@@H](NC(=O)[C@H](Cc1ccccc1)NC(=O)[C@@H](NC(=O)[C@H](C)NC(=O)[C@H](CC(=O)O)NC(=O)[C@H](CO)NC(=O)[C@@H](N)Cc1cnc[nH]1)C(C)C)[C@@H](C)O)[C@@H](C)O)C(C)C)C(=O)N[C@@H](CC(C)C)C(=O)N[C@@H](CC(N)=O)C(N)=O | -3.4% | x | 4.7% | x | x
CN1CCN(S(=O)(=O)c2ccc(Sc3nnnn3-c3ccccc3)c([N+](=O)[O-])c2)CC1 | 7.08µM* | u | u | u | 1.8%
CCOC(=O)CCN1C(=O)[C@H]2[C@H]3[C@H](O)[C@H](O)C/C(=N/OCc4ccccc4)[C@H]3CC[C@@H]2C1=O | -7.9%[10 µM] | u | 1.6%[10 µM] | u | 5.5%[11.6 µM]
CCc1ccc(-c2cc(C(=O)N/N=C/c3c[nH]c4ccccc34)[nH]n2)cc1 | 11.2µM* | 10µM*[quencher] | 12.6µM* | u | -6.5%
COc1ccc(C)cc1Nc1n[n+](-c2ccccc2)c(-c2c(Cl)cccc2Cl)s1 | 7.08µM* | x | 15.8µM* | x | x
CC(C)(C)C(=O)NC1CC2CCCC(C1)N2C(=O)Nc1ccccc1Cl (configuration not stated) | 10.4% | x | -13.7% | x | x
O=C(COc1ccccc1)Nc1cccc(-c2nc3cc4ccccc4cc3[nH]2)c1 | 1µM* | 15.8µM*[quencher] | 2µM* | u | u
CSc1ccc(/C=C2/C(C)=C(CC(=O)O)c3cc(F)ccc32)cc1 | 5.3% | -9.7% | -0.8% | u | u
CCOC(=O)N1CCc2c(sc3c2c(=O)n(CCc2ccccc2)c(=O)n3CC(=O)Nc2ccc(C)cc2)C1 | x | -26.1% | x | 2.0% | u
CC(=O)N1CCn2c3c(c(=O)c4cc(C)ccc42)CCC31 (configuration not stated) | -0.3% | u | 0.7% | 25.1µM* | u
O=C(NCc1ccc(F)cc1)c1ccc(CSCc2cccc(Cl)c2)o1 | x | -20.7% | x | -15.5% | -2.5%
COc1cccc(Cn2c(=O)c(-c3cn(C)c4ccccc34)nc3cnc(N4CCOCC4)nc32)c1 | 6.3% | x | 2.4% | x | x
Cn1c(-c2ccccc2)c(C(=O)CCl)c2ccccc21 | 7.08µM* | -8.6% | u | u | 6.4%
Cn1ncc2c(Nc3cccc(Cl)c3)nc(Nc3cccc(Cl)c3)nc21 | 0.2% | u | u | 15.6% | 8.91µM*
O=C(CS(=O)(=O)Cc1ccccc1)Nc1nc2c(s1)CCCC2 | 31.0% | -6.9% | 14.6% | -6.3% | 6.2%
COc1ccc(CNC(=O)C/C(C)=N/NC(=O)c2cc(OC)cc(OC)c2)cc1 | -12.1% | x | -6.6% | x | x
CC(C)(C)N1NC2(CCCCC2)NC1=S | 20.2% | -4.7% | -1.6% | -7.2% | -6.5%
COc1cc(C(=O)Nc2ccc(-c3nc4ccccc4o3)c(O)c2)cc(OC)c1OC | x | -26.3% | x | 1.5% | u
Brc1ccc(-c2csc(N/N=C/c3ccco3)n2)cc1 | -26.7% | 17.8µM*[quencher] | 3.6% | 15.8µM* | -13.0%
Cc1ccc(S(=O)(=O)/C=C/C#N)cc1 | 1.12µM* | -4.6% | 0.562µM* | u | -19.7%
Cc1ccccc1C(=O)Nc1nc(-c2nnn(-c3ccc(C(C)C)cc3)c2C)ns1 | x | -27.2% | x | u | -3.7%
CCOC(=O)c1ccc(CN(Cc2ccccc2C)S(=O)(=O)c2ccc(C(C)(C)C)cc2)cc1 | x | -2.2% | x | -1.8% | -8.7%
SMILES | RORg inh | Tau fluor counter | Gal4-VP16 FLuc | Tau ThT inhib | Tau FP inhib
O=[N+]([O-])c1cc2c(cc1/C=N/n1c(-c3ccccn3)n[nH]c1=S)OCO2 | -15.8%[10 µM] | -9.6% | -2.3% | u | -7.0%
CCOC(=O)C1=C(SCC)c2cc3c(n2C1=O)CCCC3 | u | u | 20.3% | 11.2µM* | u
COC(=O)COc1ccc(S(=O)(=O)Nc2cc(OC)ccc2OC)cc1 | 5.01µM* | -1.8% | 25.1µM* | 6.9% | 1.3%
CCOc1ccc(NC(=O)CSc2nc(C)cc(C)n2)cc1 | -5.6% | -3.3% | 0.1% | -8.4% | -0.7%
CCCCCCCCCCCCCCCC(=O)NCCCC(=O)O | 37.6% | -16.0% | -11.2% | -18.3% | -2.3%
O=CNCc1nc2ccccc2n1CCCc1ccccc1 | 7.2% | x | 1.9% | x | x
Cn1c(=O)c(-c2ccccc2)nc2cnc(Nc3ccccc3)nc21 | -15.1% | x | 10.9% | x | x

Screens deposited in PubChem BioAssay by National Center for Advancing Translational Sciences (NCATS).
